# Laboratory results: PubChem BioAssay (NCATS)
# Inconclusive results are not listed. Activity calls are given as the source filed them. Unless noted, the call rests on the fitted dose curve; in most records, active means well fitted curve in the direction sought with a large enough effect; inconclusive means small, poorly fitted or top-dose-only effect, or another doubt; inactive means no such curve, though single readings can be large; an effect the other way counts as inactive or inconclusive.
# Legend:
# [1] = qHTS drug screen for cell cycle checkpoint inhibitors in PARPi-resistant BRCA-mutant ovarian cancer cell lines. (AID 1963452; calls by dose curve); details: PEO1/OlaR viability, CellTiter-Glo luminescence, 96 h, stronger effect = lower value
# Summary of the method: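 PEO1, PEO4 and PEO1/OlaR ovarian cancer cells, 600 per well, exposed 96 h at 37C to a dilution series. Viability read by CellTiter-Glo luminescence, normalized to DMSO and empty wells; activity summarized as Z-AUC.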
# [2] = qHTS Counterscreen for compound interference against the NCATS DSHEA and TCM libraries (AID 1919978); details: firefly luciferase detection reagent interference, luminescence;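 further: compounds preincubated with 1 µM D-luciferin or buffer before detection reagent; % of control where 0% means no effect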
# Summary of the method: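 Interference check: test samples were incubated with D-luciferin (final 1 uM) or buffer only for 15 min, room temperature, in a qHTS titration up to 39.8 uM, then developed with detection reagent and read by luminescence.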
# [3] = Dual reporter qHTS for agonist of Pregnane X Receptor (hPXR) against the NCATS DSHEA and TCM libraries: Fluorescence readout (AID 1920058); details: PXR dual reporter cells; series mostly up to 40 µM; further: 0% is about no effect
# Summary of the method: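 hPXR-Luc HepG2 cells (2000/well) in phenol red-free medium with charcoal-stripped FBS attached for 5 h, then were exposed to compounds for about 24 h at 37 °C. Viability was read by CellTiter-Fluor fluorescence (Ex/Em 405/540 nm) after 1 h.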
# [4] = biological target: Nuclear receptor subfamily 1 group I member 2 (Homo sapiens) (UniProt O75469); assay: Dual reporter qHTS for agonist of Pregnane X Receptor (hPXR) against the NCATS DSHEA and TCM libraries: Luminescence readout (AID 1920059); details: hPXR dual reporter cells, luciferase luminescence agonist; series mostly up to 40 µM; further: 0% is about no effect
# Chain of Nuclear receptor subfamily 1 group I member 2 (Homo sapiens) (O75469 whole entry, looked up): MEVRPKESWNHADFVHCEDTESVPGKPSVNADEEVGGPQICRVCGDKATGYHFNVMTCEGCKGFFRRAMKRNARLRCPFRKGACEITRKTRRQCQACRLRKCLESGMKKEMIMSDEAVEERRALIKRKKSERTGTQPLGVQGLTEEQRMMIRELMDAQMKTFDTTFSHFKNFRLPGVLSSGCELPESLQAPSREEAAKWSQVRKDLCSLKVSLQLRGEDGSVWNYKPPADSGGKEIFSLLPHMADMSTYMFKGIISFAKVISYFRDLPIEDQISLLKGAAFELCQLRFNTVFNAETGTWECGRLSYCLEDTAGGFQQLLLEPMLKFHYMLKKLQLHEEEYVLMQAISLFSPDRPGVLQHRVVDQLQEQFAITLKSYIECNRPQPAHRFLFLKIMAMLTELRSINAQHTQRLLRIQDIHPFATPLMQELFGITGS
# From the text: Assay Development and Screening Technology Laboratory (ADST)
# National Center for Advancing Translational Sciences (NCATS), Rockville, MD
# National Institute of Health (NIH), Bethesda, Maryland
# Dietary Supplements and Natural Products have minor oversight of their safety and efficacy. We assembled a collection of Dietary Supplements and Natural Products (DSNP) as well as Traditional Chinese Medicinal (TCM) Plant extracts, which were screened against an in vitro panel of assays, including a liver cytochrome p450 enzyme panel, CAR/PXR signaling pathways, and P-gp transporter assays, to assess their activity. This pipeline facilitated the interrogation of Natural Product-Drug Interaction (NaPDI) through prominent metabolizing pathways. In addition, we compared the activity profiles of the DSNP/TCM substances with those of an approved drug collection. Many of the approved drugs have well-annotated mechanisms of action (MOA) while the MOAs for most of the DSNP and TCM samples remain unknown. Based on the premise that compounds with similar activity profiles tend to share similar targets or MOA, we clustered the library activity profiles to identify overlap with the NCATS Pharmaceutical Collection to predict the MOAs of the DSNP/TCM substances. Overall, we highlight four significant bioactivity profiles (measured by p-values) as examples of this prediction. To assess broad cytotoxicity, we employed screening against a HepG2 cell line. In addition, transporter-mediated drug interactions are utilized in the characterization of DDIs using a P-glycoprotein (P-gp) assays. To profile potential P-gp activity, a differential cell viability was measured against two cell lines: a parental KB-3-1 human cervical adenocarcinoma cell line and the drug-resistant subline KB-8-5-11 that overexpresses P-gp.
# To this end, we profiled both collections for potential CAR and/or PXR activity, employing a previously published 1536-well qHTS assay.
# [1] Lee TD, et al. A High-Throughput Screen of a Library of Therapeutics Identifies Cytotoxic Substrates of P-glycoprotein. Mol Pharmacol. Nov 2019;96(5):629-640. doi:10.1124/mol.119.115964
# For PXR luciferase reporter gene assays, we used hPXR-LucHepG2cells provided by Dr. Taosheng Chen (Department of Chemical Biology and Therapeutics, St. Jude Children's Research Hospital). Cells were cultured in EMEM supplemented with 10% fetal bovine serum, 100U/mL penicillin and 100ug/mL streptomycin, and 500ug/mL of geneticin.
# PROTOCOL TABLE (as described by Inglese J, Shamu CE and Guy RK. 2007)
# SEQUENCE No. (e.g., 1, 2, 3, etc.); […] (e.g., Cells, Incubation, Reagent, etc.); VALUE; DESCRIPTION.
# 1; Cells; 5 uL; hPXR-LucHepG2; white solid-bottom Greiner plate. […]
# 8; Read; Fluorescence; ViewLux plate reader. […]
# 11; Read; Luminescence; ViewLux plate reader. […]
# [5] = biological target: Nuclear receptor subfamily 1 group I member 2 (Homo sapiens) (UniProt O75469); assay: Dual reporter qHTS for antagonist of Pregnane X Receptor (hPXR) against the NCATS DSHEA and TCM libraries: Luminescence Readout (AID 1920060); details: hPXR dual reporter cells, luciferase luminescence, antagonist mode; series mostly up to 40 µM;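 further: HepG2 cells carrying hPXR luciferase reporter stimulated with rifampicin at 2 µM; 0% is about no effect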
# Summary of the method: (§1)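 hPXR-Luc HepG2 cells exposed 24 h at 37 C to compounds with 2 uM rifampicin in antagonist mode; luciferase luminescence measured by ONE-Glo, with CellTiter-Fluor viability read beforehand.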
# [6] = Dual reporter qHTS for antagonist of Pregnane X Receptor (hPXR) against the NCATS DSHEA and TCM libraries: Fluorescence Readout (AID 1920061); details: PXR dual reporter cells, antagonist mode; series mostly up to 40 µM; further: 0% is about no effect
# Summary of the method: as §1
# [7] = qHTS profiling for inhibitors of Plasmodium falciparum proliferation (AID 504749); further: potency means the concentration at half of the fitted maximal effect;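 on activity, negative = inhibition: 0% = DMSO vehicle and full inhibition = artemisinin control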; on all read-outs here: nearly all actives have a fitted effect of over 60% in size; details: P. falciparum in erythrocytes, SYBR Green DNA, 72 h; for activity, negative = inhibition: at 28.7 µM (top of the series)
# Summary of the method: (§2)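 Three-day growth assay of blood-stage parasites in erythrocytes (0.3% parasitemia, 2.5% hematocrit) at 37 C, 5% CO2, quantified by SYBR Green DNA staining after overnight detergent lysis.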
# 3D7 = assay: as above; details: P. falciparum in erythrocytes, SYBR Green DNA, 72 h; series mostly up to 28.7 µM
# Summary of the method: as §2
# 7G8 = assay: as above; details: P. falciparum in erythrocytes, SYBR Green DNA, 72 h; series mostly up to 28.7 µM
# Summary of the method: as §2
# AA1029 = assay: as above; details: P. falciparum in erythrocytes, SYBR Green DNA, 72 h; series mostly up to 28.7 µM
# Summary of the method: as §2
# [8] = measured here: PEO1 parental Z-AUC
compound,measurement,setting,value
CCN(CC)CCCC(C)Nc1c2ccc(Cl)cc2nc2ccc(OC)cc12 (stereo not given),Z-AUC,[1],-0.243 (inactive)
same,Z-AUC,[1]; [8],-1.15
same,Z-AUC,[1]; measured here: PEO4 Z-AUC,-1.09
CC12CCC(CC1)C(C)(C)O2,max response,[2],-1.5% (inactive)
same,outcome,[3],inactive
same,outcome,[4],inactive
same,outcome,[5],inactive
same,outcome,[6],inactive
same,"activity, negative = inhibition",[7]; parasite line A,9.21% (inactive)
same,"activity, negative = inhibition",[7]; parasite line B,-14.4% (inactive)
same,Potency,3D7,inactive
same,Potency,7G8,inactive
same,Potency,AA1029,inactive
O=C1O[C@H]([C@@H](O)CO)C(O)=C1O,max response,[2],-0.0092% (inactive)
same,outcome,[3],inactive
same,outcome,[4],inactive
same,outcome,[6],inactive
same,"activity, negative = inhibition",[7]; parasite line A,10.5% (inactive)
same,"activity, negative = inhibition",[7]; parasite line B,5.51% (inactive)
same,Potency,3D7,inactive
same,Potency,7G8,inactive
same,Potency,AA1029,inactive
CC(CN1c2ccccc2Sc2ccccc21)N(C)C (stereo not given),"activity, negative = inhibition",[7]; parasite line A,8.14% (inactive)
same,"activity, negative = inhibition",[7]; parasite line B,-0.843% (inactive)
same,Potency,3D7,inactive
same,Potency,7G8,8.91 µM (active)
COc1ccc2[nH]c(S(=O)Cc3ncc(C)c(OC)c3C)nc2n1 (stereo not given),Z-AUC,[1],-1.06 (inactive)
same,Z-AUC,[1]; [8],-0.26
same,Z-AUC,[1]; measured here: PEO4 Z-AUC,0.544
same,Potency,[7]; parasite line B,10 µM (active)
same,Potency,3D7,10 µM (active)
same,Potency,7G8,11.2 µM (active)
CN1CCCCC1CCN1c2ccccc2Sc2ccc(S(C)=O)cc21 (stereo not given),"activity, negative = inhibition",[7]; parasite line A,-4.2% (inactive)
same,"activity, negative = inhibition",[7]; parasite line B,5.63% (inactive)
same,Potency,3D7,inactive
same,Potency,7G8,10 µM (active)
CC(C)c1c(C(=O)Nc2ccccc2)c(-c2ccccc2)c(-c2ccc(F)cc2)n1CC[C@@H](O)C[C@@H](O)CC(=O)O,Z-AUC,[1],-0.739 (inactive)
same,Z-AUC,[1]; [8],-0.99
same,Z-AUC,[1]; measured here: PEO4 Z-AUC,-1.27
Cn1c(=O)c2c(ncn2CC2OCCO2)n(C)c1=O,Z-AUC,[1],-0.883 (inactive)
same,Z-AUC,[1]; [8],-0.316
same,Z-AUC,[1]; measured here: PEO4 Z-AUC,0.00528
same,"activity, negative = inhibition",[7]; parasite line A,-11.9% (inactive)
same,"activity, negative = inhibition",[7]; parasite line B,-9.38% (inactive)
same,Potency,3D7,inactive
same,Potency,7G8,inactive
same,Potency,AA1029,inactive
NC(=O)c1ncn([C@@H]2O[C@H](CO)[C@@H](O)[C@H]2O)n1,Z-AUC,[1],-0.199 (inactive)
same,Z-AUC,[1]; [8],-0.186
same,Z-AUC,[1]; measured here: PEO4 Z-AUC,-0.149
